Test [1] in a line: antimalarial activity against Dd2 strain (AID 2302;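 active = growth inhibition above 50% at the single 2 µM test dose, taken to imply half-maximal potency below 2 µM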;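 also: 0% = DMSO untreated growth and 100% = chloroquine plus artemisinin killed control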). The settings on record: P. falciparum Dd2 in RBCs, LDH growth readout, 72 h; at 2 µM; active compounds read high.
Test [2] is described as follows: HepG2 cytotoxicity, primary screen, cytotoxicity control for P. falciparum antimalarial project, cell-based, ATP luminescence (AID 2303;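 active = inhibition above 50%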;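 also: 0% = DMSO wells and 100% = digitonin-killed cells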). The settings on record: HepG2 viability, 24-48 h, at 10 µM, active compounds read high.
Test [3] concerns the target L-lactate dehydrogenase (Plasmodium falciparum (isolate CDC / Honduras)) (UniProt Q27743). The test can be described thus: PfLDH activity inhibition – cell lysate, 3D7 strain, counter-screen for P. falciparum growth inhibition project (AID 2304).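 Also: 0% = vehicle and 100% = reference inhibitor.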 The settings on record: P. falciparum 3D7 crude extract, LDH APAD/NBT absorbance; at 2 µM; active compounds read high. (In general: Counterscreens check selectivity or assay interference.)

The nature of test [4]: inhibition of 3D7 malaria parasite growth – strain 3D7 (AID 2306).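 Also: 0% = DMSO wells and 100% = chloroquine plus artemisinin control wells.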 The note with it: P. falciparum 3D7 erythrocytic growth, LDH absorbance, 72 h; at 2 µM; active compounds read high.
Test [5] addresses Calcium-dependent protein kinase 1 (Plasmodium falciparum (isolate 3D7)) (UniProt P62344). Kind of test: PfCDPK1 kinase inhibitors, biochemical, TCAMS library (AID 1159585; cut-off not given, nearly all actives have IC50 up to about 0.98 µM;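 also: inhibitors leave more ATP so luminescence rises with inhibition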). The settings on record: recombinant PfCDPK1, Kinase-Glo ATP depletion luminescence. A general note: Kinase-Glo reads ATP consumption through a luciferase reaction.
Test [6] concerns the target Plasmodium falciparum protein kinase 6 (PK6, PF3D7_1337100) (UniProt Q8IDW1). The test can be described thus: PfPK6 kinase inhibitors, biochemical, TCAMS library (AID 1159586). The settings on record: recombinant PfPK6, Kinase-Glo ATP depletion luminescence.
For test [7], the target named is Protein kinase 7 (PK7), Plasmodium falciparum 3D7 (PF3D7_0213400) (UniProt Q7YTF7). The test can be described thus: inhibition of Plasmodium PK7 catalytic activity – biochemical, TCAMS antimalarial set, Kinase-Glo luminescence (AID 1159587). The note with it: recombinant PfPK7, Kinase-Glo ATP depletion luminescence.
Chain of Protein kinase 7 (PK7), Plasmodium falciparum 3D7 (PF3D7_0213400) (Q7YTF7 1-343): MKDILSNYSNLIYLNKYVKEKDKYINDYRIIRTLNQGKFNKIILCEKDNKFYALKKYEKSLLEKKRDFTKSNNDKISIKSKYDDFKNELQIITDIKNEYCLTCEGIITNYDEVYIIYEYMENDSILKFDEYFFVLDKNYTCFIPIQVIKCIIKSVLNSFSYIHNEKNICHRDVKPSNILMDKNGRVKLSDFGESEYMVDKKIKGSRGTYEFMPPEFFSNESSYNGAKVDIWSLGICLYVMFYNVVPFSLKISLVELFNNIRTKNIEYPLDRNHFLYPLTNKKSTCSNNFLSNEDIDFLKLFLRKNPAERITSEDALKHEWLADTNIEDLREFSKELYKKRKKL
In test [8] the target is Calcium-dependent protein kinase 4 (Plasmodium falciparum (isolate 3D7)) (UniProt Q8IBS5). Kind of test: PfCDPK4 kinase inhibitors, biochemical, TCAMS library (AID 1159588; cut-off not given, nearly all actives have IC50 up to about 0.91 µM). The note with it: recombinant PfCDPK4, Kinase-Glo ATP depletion luminescence.
Chain of Calcium-dependent protein kinase 4 (Plasmodium falciparum (isolate 3D7)) (Q8IBS5 whole entry, looked up): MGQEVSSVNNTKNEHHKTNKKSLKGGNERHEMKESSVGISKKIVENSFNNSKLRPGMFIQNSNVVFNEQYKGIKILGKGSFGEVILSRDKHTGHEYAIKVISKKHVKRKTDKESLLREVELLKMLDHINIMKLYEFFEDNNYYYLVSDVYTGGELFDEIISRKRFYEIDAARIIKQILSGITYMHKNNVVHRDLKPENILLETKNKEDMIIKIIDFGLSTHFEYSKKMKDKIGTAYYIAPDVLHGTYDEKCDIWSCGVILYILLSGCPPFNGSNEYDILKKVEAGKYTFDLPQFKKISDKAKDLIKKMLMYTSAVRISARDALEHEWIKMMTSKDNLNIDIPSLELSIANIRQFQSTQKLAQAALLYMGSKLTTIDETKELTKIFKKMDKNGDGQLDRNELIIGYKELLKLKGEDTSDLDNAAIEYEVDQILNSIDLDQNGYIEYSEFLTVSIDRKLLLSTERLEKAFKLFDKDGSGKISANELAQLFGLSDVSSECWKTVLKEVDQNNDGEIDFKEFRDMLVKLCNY

Unmarked numbers belong to inactive results. For some of these results: Measured potencies and affinities stand elsewhere. Calls of active or inactive are those of the source. Unless noted, no rule for the calls is given here.

Chain of Plasmodium falciparum protein kinase 6 (PK6, PF3D7_1337100) (Q8IDW1 1-305): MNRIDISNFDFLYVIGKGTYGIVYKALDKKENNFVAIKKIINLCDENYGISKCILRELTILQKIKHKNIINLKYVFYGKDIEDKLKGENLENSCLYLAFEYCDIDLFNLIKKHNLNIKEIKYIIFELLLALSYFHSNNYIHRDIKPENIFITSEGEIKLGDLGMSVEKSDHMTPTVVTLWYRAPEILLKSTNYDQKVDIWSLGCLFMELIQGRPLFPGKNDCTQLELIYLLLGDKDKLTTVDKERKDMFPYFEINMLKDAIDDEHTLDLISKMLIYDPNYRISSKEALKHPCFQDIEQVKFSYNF
Chain of Calcium-dependent protein kinase 1 (Plasmodium falciparum (isolate 3D7)) (P62344 whole entry, looked up): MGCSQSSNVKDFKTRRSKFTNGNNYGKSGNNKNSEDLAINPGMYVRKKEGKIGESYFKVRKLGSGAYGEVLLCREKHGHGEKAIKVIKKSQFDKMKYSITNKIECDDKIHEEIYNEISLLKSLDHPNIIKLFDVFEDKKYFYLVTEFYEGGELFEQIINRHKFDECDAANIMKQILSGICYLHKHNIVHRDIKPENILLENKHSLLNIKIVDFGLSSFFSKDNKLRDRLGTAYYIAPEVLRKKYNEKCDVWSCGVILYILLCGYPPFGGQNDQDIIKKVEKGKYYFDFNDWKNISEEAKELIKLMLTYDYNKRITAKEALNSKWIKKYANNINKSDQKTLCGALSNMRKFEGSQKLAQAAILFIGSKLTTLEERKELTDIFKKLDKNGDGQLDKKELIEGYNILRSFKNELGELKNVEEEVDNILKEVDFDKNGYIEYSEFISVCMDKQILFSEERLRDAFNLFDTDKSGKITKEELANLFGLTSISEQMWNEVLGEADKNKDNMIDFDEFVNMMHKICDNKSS
Chain of L-lactate dehydrogenase (Plasmodium falciparum (isolate CDC / Honduras)) (Q27743 whole entry, looked up): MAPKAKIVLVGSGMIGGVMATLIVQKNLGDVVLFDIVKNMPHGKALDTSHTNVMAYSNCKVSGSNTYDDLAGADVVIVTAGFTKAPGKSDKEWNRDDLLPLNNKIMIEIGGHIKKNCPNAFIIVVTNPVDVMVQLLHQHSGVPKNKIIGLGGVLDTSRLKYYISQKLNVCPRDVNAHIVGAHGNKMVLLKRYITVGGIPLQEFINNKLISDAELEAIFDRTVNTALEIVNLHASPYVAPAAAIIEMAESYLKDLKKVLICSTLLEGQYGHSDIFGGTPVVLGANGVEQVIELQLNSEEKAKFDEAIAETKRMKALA

Turning to `CCCNC(=O)c1cncc(-c2ccc(CNCCCc3ccccc3)cc2)c1`, the growth inhibition in test [1] is 29%; in test [4], 101% (active). In addition, the results for the inhibition in test [2] and in test [3] were -13% and 0%, respectively. For the same compound, the result in test [5], in test [6], in test [7] and in test [8] was inactive.

For `Clc1ccc(OCCC2CCN(CCCCCCCN3CCC(CCOc4ccc(Cl)c(Cl)c4)CC3)CC2)cc1Cl`, the growth inhibition in test [1] was 82% (active); in test [4], 99% (active). The inhibition (usually the relative decrease from the control value, in per cent) in test [2] was 100% (active); in test [3] it was -5%. Besides, the outcome in test [5], in test [6], in test [7] and in test [8] was inactive.

`COc1ccc(NC(=O)/C=C/c2ccccc2Cl)cc1OCCN1CCC(N2CCCC2)CC1`: the growth inhibition is 23% in test [1] and 102% (active) in test [4]. The inhibition is 22% in test [2] and -1% in test [3]. Also, the outcome in test [5], in test [6], in test [7] and in test [8] was inactive.

Take `COc1ccc(-n2ccnc2)cc1CNC1CCN(CC2Cn3c(=O)ccc4ccc(F)c2c43)CC1` (stereo not given): the growth inhibition is 18% in test [1] and 99% (active) in test [4]. Besides, the inhibition in test [2] is 25%; in test [3], -1%. Besides, the result in test [5], in test [6], in test [7] and in test [8] was inactive.

For the compound `COc1ccc(-c2ccnc(-c3cccc(-c4ccccn4)n3)c2)cc1`, the growth inhibition was 84% (active) in test [1] and 97% (active) in test [4]. The inhibition was 44% in test [2] and -1% in test [3]. The result in test [5], in test [6], in test [7] and in test [8] was inactive.

`COc1ccc(C2C(C(=O)Nc3ccc(C)cc3Br)c3ccccc3C(=O)N2C)cc1` (stereo not given): the growth inhibition in test [1] is 2%; in test [4], 96% (active). The figures for the inhibition in test [2] and in test [3] were 4% and 6%, respectively. Also, the outcome in test [5], in test [6], in test [7] and in test [8] was inactive.

On to `Cc1nc2ccc(F)cc2n1C1CCN(C(=O)Cc2ccc(F)c(F)c2)CC1`, for which the growth inhibition in test [1] is 99% (active); in test [4], 100% (active). The inhibition in test [2] was 2%; in test [3] it was 0%. Moreover, the outcome in test [5], in test [6], in test [7] and in test [8] was inactive.

As for `O=C(Nc1cccc2ccccc12)N1CCC(NS(=O)(=O)c2cccc(C(F)(F)F)c2)CC1`, the values for the growth inhibition in test [1] and in test [4] were 1% and 95% (active), respectively. Besides, the values for the inhibition in test [2] and in test [3] were -5% and -1%, respectively. Further, the result in test [5], in test [6], in test [7] and in test [8] was inactive.

Turning to `N#Cc1ccc(N(CCNS(=O)(=O)c2cc(Br)c(Cl)s2)Cc2ccccc2C(F)(F)F)cc1C(F)(F)F`, the growth inhibition is 57% (active) in test [1] and 92% (active) in test [4]. Besides, the inhibition was 3% in test [2] and -1% in test [3]. Also, the outcome in test [5], in test [6], in test [7] and in test [8] was inactive.

Turning to `Cc1cnc(-c2cccc(C(=O)NC3CCC(CCN4CCc5ccc(C#N)cc5CC4)CC3)c2)[nH]1` (stereo not given), the growth inhibition was 69% (active) in test [1] and 100% (active) in test [4]. Also, the inhibition in test [2] is 23%; in test [3], 1%. The result in test [5], in test [6], in test [7] and in test [8] was inactive.

For the compound `CC(C)[C@H](NC(=O)c1ccc(O)c(-c2cccc(C(F)(F)F)c2)c1)C(=O)NCCN1CCCCC1`, the growth inhibition is 29% in test [1] and 99% (active) in test [4]. Also, the inhibition in test [2] is 3%; in test [3] it was 2%. Further, the outcome in test [5], in test [6], in test [7] and in test [8] was inactive.

In the case of `CC1(C)[C@H]2CC[C@]1(C)CN(CC(O)Cn1c3ccccc3c3cc(I)ccc31)C2` (stereo not given in full), the growth inhibition was 82% (active) in test [1] and 94% (active) in test [4]. For the same compound, the inhibition is -7% in test [2] and 1% in test [3]. In addition, the outcome in test [5], in test [6], in test [7] and in test [8] was inactive.

In the case of `CC(O)C1CCCCN1C(=O)c1cccc(-c2ccc(-c3nc4ccc(F)cc4[nH]3)cc2)c1` (stereo not given), the growth inhibition was 99% (active) in test [1] and 101% (active) in test [4]. The inhibition in test [2] is 46%; in test [3], -6%. The result in test [5], in test [6], in test [7] and in test [8] was inactive.

Take `CNCCCNc1ccnc2cc(Cl)ccc12`: the results for the growth inhibition in test [1] and in test [4] were 25% and 101% (active), respectively. Besides, the inhibition in test [2] is 11%; in test [3], -1%. Also, the result in test [5], in test [6], in test [7] and in test [8] was inactive.

With `COc1ccc(-c2nc(NCc3ccccc3)c3cc(OC)c(OC)cc3n2)cc1`, the growth inhibition in test [1] was 100% (active); in test [4], 101% (active). Further, the inhibition in test [2] was 15%; in test [3] it was -1%. The result in test [5], in test [6], in test [7] and in test [8] was inactive.

Turning to `Cc1cc(CNCCCCCCCNCc2ccc(-c3ccccc3)cc2)ccc1O`, the growth inhibition in test [1] is 6%; in test [4], 97% (active). Further, the inhibition in test [2] is 49%; in test [3] it was -2%. The outcome in test [5], in test [6], in test [7] and in test [8] was inactive.

Take `Cc1cccc2[nH]c(-c3ccc(-c4cccc(NCc5cn6cccnc6n5)c4)cc3)nc12`: the growth inhibition is 63% (active) in test [1] and 94% (active) in test [4]. Further, the figures for the inhibition in test [2] and in test [3] were 9% and -3%, respectively. In addition, the result in test [5], in test [6], in test [7] and in test [8] was inactive.

As to `CS(=O)(=O)c1ccc2c(c1)CCN(CCC1CCC(NC(=O)C(=Cc3ccc(Cl)cc3Cl)c3ccc(-c4ccccc4)cc3)CC1)CC2` (stereo not given), the growth inhibition in test [1] was 16%; in test [4] it was 81% (active). In addition, the figures for the inhibition in test [2] and in test [3] were 33% and -1%, respectively. For the same compound, the outcome in test [5], in test [6], in test [7] and in test [8] was inactive.

With `O=C(Nc1cccc(-c2cccc(-c3nc4ccccc4[nH]3)c2)c1)Nc1ccc(Cl)c(Cl)c1`, the growth inhibition was 98% (active) in test [1] and 101% (active) in test [4]. For the same compound, the inhibition in test [2] was 78% (active); in test [3] it was -3%. Also, the outcome in test [5], in test [6], in test [7] and in test [8] was inactive.

With `CCN(CCCN1CCCCC1)c1nccc(Nc2ccc(Cl)cc2)n1`, the growth inhibition in test [1] is 63% (active); in test [4], 89% (active). Further, the inhibition is 19% in test [2] and -1% in test [3]. Also, the outcome in test [5], in test [6], in test [7] and in test [8] was inactive.

The values above are taken from PubChem BioAssay.
